esBAF inh: inhibitors of esBAF chromatin remodeling in mouse ES cells | reporter increase, % at 12.5 µM | Bmi1-luciferase knock-in reporter, 24 h; 100% = twice the neutral-well signal | actives 2% (n = 350,000); in the data active means activation above about 40%; inconclusive means no clear call, values can overlap the other calls;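 further: 0% = median of the plate's neutral control wells and 100% = double that signal; a rise in the Bmi1 reporter signal indicates esBAF inhibition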
DAX1 StAR inh: inhibitors of DAX1 repression of SF-1 activated StAR promoter; HEK293T StAR-luciferase reporter, SF-1/DAX-1 repression relief; inhibition, % at 6.8 µM; actives 1.1% (n = 370,000); AID 652010;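 active means inhibition above the mean over all tested compounds plus 3 SD, cut at about 3.6% in these data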;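 further: 0% = DAX-1 cells with DMSO and 100% = cells lacking DAX-1 with DMSO; higher inhibition means more luminescence from relief of DAX-1 repression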
hcDAF-12 act: H. contortus DAF-12 activation, primary screen; HEK293 hcDAF-12 lit1-tk-luc reporter, luminescence; 0% DMSO, 100% Δ7-dafachronic acid; activation, % at 6.8 µM; actives 1.4% (n = 370,000); AID 652067;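 active means activation above the mean of all tested compounds plus 3 SD, cut at about 5.5% in these data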;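 further: 100% = response to 3 µM Δ7-dafachronic acid high control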
Wnt bcat act: activates Wnt/beta-catenin signaling in a reporter cell assay; activator, plate reader; actives 1.2% (n = 300,000); activation, % at 9.35 µM; in the data active means activation above about 30%, passing the limit was not always enough; inconclusive means no clear call, values can overlap the other calls;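 further: 0% = neutral control wells and 100% = positive control wells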
hgDAF-12 ag: hgDAF-12 agonism, primary luciferase screen; HEK293 GAL4-hgDAF12 UAS-luciferase reporter, agonist luminescence; normalized to butyrate control; activation, % at 6.8 µM; actives 1.8% (n = 370,000);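 active means activation above a cutoff set at the mean of all screened compounds plus 3 SD, cut at about 10% in these data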;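 further: 0% = DMSO wells and 100% = sodium butyrate wells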
ssDAF12 agonist: S. stercoralis DAF-12 activation, primary screen. actives 1% (n = 370,000). AID 652126. HEK293 ssDAF-12/GRIP1 lit1-tk-luc reporter, luminescence; % of 3 µM dafachronic acid response. activation, % at 6.8 µM;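 active means activation above the mean over all tested compounds plus 3 SD, cut at about 0.9% in these data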;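 further: 0% = DMSO-only wells and 100% = 3 µM delta7-dafachronic acid wells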
The depositor's hits bear a star. Shown are actives, neighbours in structure and some others; about 4.2% of the full set was active somewhere.

`CCCN1C[C@@H](C)[C@H](OC)CN(C)C(=O)c2cc(NS(C)(=O)=O)ccc2OC[C@@H]1C` gave esBAF inh 4.1.
For CC(C)OC(=O)/C(=C\c1ccc2c(c1)c1ccccc1n2C)NC(=O)c1ccccc1 the results were esBAF inh 75.7*, DAX1 StAR inh 0.3, hcDAF-12 act 2.6, hgDAF-12 ag 5.2 and ssDAF12 agonist -0.3.
Cc1noc(C)c1S(=O)(=O)Nc1ccc2c(c1)C(=O)N([C@H](C)CO)C[C@@H](C)[C@H](CN(C)Cc1ccc3c(c1)OCO3)OCCCC[C@@H](C)O2 was read as esBAF inh 2.0.
`Cc1ccc(-c2noc(-c3cc4ccccc4oc3=O)n2)cc1` gave esBAF inh 20.8, DAX1 StAR inh 1.5, hcDAF-12 act 0.1, hgDAF-12 ag 2.8 and ssDAF12 agonist -1.3.
For COC(=O)C(=CC(=CN(C)C)C=C(C(=O)OC)C(=O)OC)C(=O)OC the results were esBAF inh -6.2, DAX1 StAR inh 0.0, hcDAF-12 act -2.1, Wnt bcat act 38.2*, hgDAF-12 ag -0.9 and ssDAF12 agonist -1.7.
Screening C=CCCC(=O)N1CCC(n2nccc2NC(=O)c2ccc(OC)cc2)CC1 returned esBAF inh 21.7, DAX1 StAR inh 2.5, hcDAF-12 act 0.0, Wnt bcat act -5.4, hgDAF-12 ag 5.0 and ssDAF12 agonist -1.1.
For Nc1nc(COc2ccc3ccccc3c2)cs1 the results were esBAF inh 59.3*, DAX1 StAR inh 0.5, hcDAF-12 act -0.5, hgDAF-12 ag 7.4 and ssDAF12 agonist -1.2.
For CCCOc1ccc(-c2csc3nc[nH]c(=O)c23)cc1 the results were esBAF inh inconclusive, DAX1 StAR inh -0.2, hcDAF-12 act -0.3, Wnt bcat act 37.9*, hgDAF-12 ag 8.9 and ssDAF12 agonist 0.0.
For Cc1ccnc(N2CCCC(C(=O)Nc3ccc(C)c(C)c3)C2)n1 (stereo unspecified) the results were esBAF inh 12.2, DAX1 StAR inh 0.4, hcDAF-12 act -3.1, Wnt bcat act 7.0, hgDAF-12 ag -1.8 and ssDAF12 agonist -1.7.
For COCCN1CCN(C(=O)c2cc(COc3ccc(Cl)cc3OC)on2)CC1 the results were esBAF inh inconclusive, DAX1 StAR inh 4.3*, hcDAF-12 act 4.2, Wnt bcat act 35.7*, hgDAF-12 ag 6.1 and ssDAF12 agonist -0.3.
`O=C(N/N=C/c1cc2c(cc1Br)OCO2)c1c[nH]c2ccccc12` gave DAX1 StAR inh 0.8, hcDAF-12 act 4.1, Wnt bcat act 16.2, hgDAF-12 ag 10.5* and ssDAF12 agonist 0.2.
`COC(=O)C1CCN(S(=O)(=O)c2c(C)n(C)c(=O)n(C)c2=O)CC1` gave esBAF inh -8.2, DAX1 StAR inh 0.8, hcDAF-12 act -0.6, Wnt bcat act 47.6*, hgDAF-12 ag 3.2 and ssDAF12 agonist -1.1.
Screening CC(C)C(=O)Nc1ccc2nn(-c3ccc(F)cc3)nc2c1 returned esBAF inh 2.4.
Screening Nc1ccc2oc(-c3cccc4ccccc34)nc2c1 returned esBAF inh -33.4, DAX1 StAR inh -0.6, hcDAF-12 act -4.0, hgDAF-12 ag -7.5 and ssDAF12 agonist -1.3.
Screening Cc1ccc(O)c(-c2cc(-c3cccc(Br)c3)n[nH]2)c1 returned esBAF inh 10.3, DAX1 StAR inh 0.0, hcDAF-12 act 1.2, Wnt bcat act 1.5, hgDAF-12 ag 2.2 and ssDAF12 agonist -0.4.
O=C(O)c1ccc(C=NN2CCCCCC2)cc1 was read as esBAF inh 46.6*, DAX1 StAR inh 1.4, hcDAF-12 act 2.4, Wnt bcat act 2.9, hgDAF-12 ag 8.6 and ssDAF12 agonist -0.5.
For C[C@H]1CCCCO[C@@H](CN(C)CC2CCCCC2)[C@@H](C)CN([C@@H](C)CO)C(=O)c2cc(NC(=O)CCCN(C)C)ccc2O1 the results were esBAF inh 1.2.
O=C(N[C@@H]1CC[C@H](CCNC(=O)C2CCCCC2)O[C@H]1CO)c1ccncc1 was read as esBAF inh 0.8.
Screening COc1ccc(/C=N/Nc2nncc3ccccc23)c(OC)c1 returned DAX1 StAR inh 3.6, hcDAF-12 act 3.6, hgDAF-12 ag 7.1 and ssDAF12 agonist -1.2.
Screening COCC(=O)N(C)C[C@H]1Oc2ncc(-c3ccc(C#N)cc3)cc2C(=O)N([C@H](C)CO)C[C@@H]1C returned esBAF inh 3.9.
Screening O=C(NCCSCc1ccco1)Nc1ccc(Cl)cc1 returned esBAF inh 63.5*, DAX1 StAR inh 0.9, hcDAF-12 act 1.2, Wnt bcat act 1.5, hgDAF-12 ag 2.1 and ssDAF12 agonist -0.5.
Screening CC(C)c1ccc(NC(=O)C(c2ccccc2)N2CC(=O)Nc3ccccc32)cc1 (stereo unspecified) returned esBAF inh 65.8*, DAX1 StAR inh 1.7, hcDAF-12 act 0.6, Wnt bcat act 14.6, hgDAF-12 ag 0.8 and ssDAF12 agonist -0.9.
For CNC(=O)C[C@H]1CC[C@H]2[C@@H](COc3ccc(NC(=O)c4cccs4)cc3C(=O)N2C)O1 the results were esBAF inh 5.6.
For O=C(COC(=O)C1=COCCO1)Nc1cc(Cl)c(Cl)cc1Cl the results were esBAF inh -4.3, DAX1 StAR inh -0.2, hcDAF-12 act 1.1, Wnt bcat act 45.4*, hgDAF-12 ag 1.5 and ssDAF12 agonist -0.5.
CN(c1cccc(NC(=O)Nc2cccc(Cl)c2)c1)S(C)(=O)=O was read as esBAF inh 54.5*, DAX1 StAR inh -1.1, hcDAF-12 act 1.6, Wnt bcat act -3.4, hgDAF-12 ag 3.1 and ssDAF12 agonist -1.3.
`CC(C)(C)c1ccc(OCc2nc(-c3ccccn3)no2)c(Br)c1` gave esBAF inh 11.1, DAX1 StAR inh 3.2, hcDAF-12 act 3.0, Wnt bcat act 51.3*, hgDAF-12 ag 11.1* and ssDAF12 agonist 0.1.
For COc1ccccc1N1CCN(/N=C/c2ccc(C(=O)O)cc2)CC1 the results were esBAF inh inconclusive, DAX1 StAR inh 0.8, hcDAF-12 act 2.6, Wnt bcat act 10.9, hgDAF-12 ag 10.8* and ssDAF12 agonist -0.4.
`Cc1ccc([N+](=O)[O-])cc1-c1ccc(/C=C(\C#N)c2[nH]nc(N)c2C#N)o1` gave esBAF inh 83.3*, DAX1 StAR inh -0.3, hcDAF-12 act 0.5, Wnt bcat act inconclusive, hgDAF-12 ag 2.9 and ssDAF12 agonist -1.0.
For Cc1cccc(C(=O)N/N=C/c2ccoc2)c1 the results were esBAF inh 20.7, DAX1 StAR inh 0.7, hcDAF-12 act -0.8, Wnt bcat act 0.1, hgDAF-12 ag 3.5 and ssDAF12 agonist -1.0.
`O=C(C[C@H]1C=C[C@@H](NC(=O)C2CC2)[C@@H](CO)O1)Nc1nccs1` gave esBAF inh 1.5.
COc1ccc(NC(=O)c2ccc3ncsc3c2)cc1 was read as esBAF inh 29.6, DAX1 StAR inh 0.5, hcDAF-12 act 1.0, Wnt bcat act 17.9, hgDAF-12 ag 9.5 and ssDAF12 agonist 1.3*.
Screening COc1ccccc1CNC(=O)C[C@@H]1CC[C@@H]2[C@H](COC[C@@H](O)CN2C(=O)Nc2ccc(F)cc2)O1 returned esBAF inh 13.2.
Screening COC(=O)[C@@H]1[C@@H](CO)[C@@H]2Cn3c(ccc(-c4ccccc4OC)c3=O)[C@@H]2N1CC1CCCC1 returned esBAF inh 5.5.

Source: PubChem
